Most compounds without a hit are left out; they make up all but 3.1% or so of the library.
MLL AF4-AF9 inh: inhibitors of AF4 peptide binding to AF9, primary screen, biochemical, AlphaScreen, biotin-AF4 peptide, FLAG-AF9, single point. Protein AF-9 (Homo sapiens), P42568. AID 651704, 2012. 350,000 tested, 0.47% active. inhibition, % at 10 µM;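 active means every replicate reaching a set inhibition limit, whatever the replicate mean, cut at about 25% in these data; inconclusive means mean inhibition reaches that limit but some replicates miss it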;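 further: 0% = plate neutral control median and 100% = total signal loss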
Target sequence (P42568 whole entry, looked up): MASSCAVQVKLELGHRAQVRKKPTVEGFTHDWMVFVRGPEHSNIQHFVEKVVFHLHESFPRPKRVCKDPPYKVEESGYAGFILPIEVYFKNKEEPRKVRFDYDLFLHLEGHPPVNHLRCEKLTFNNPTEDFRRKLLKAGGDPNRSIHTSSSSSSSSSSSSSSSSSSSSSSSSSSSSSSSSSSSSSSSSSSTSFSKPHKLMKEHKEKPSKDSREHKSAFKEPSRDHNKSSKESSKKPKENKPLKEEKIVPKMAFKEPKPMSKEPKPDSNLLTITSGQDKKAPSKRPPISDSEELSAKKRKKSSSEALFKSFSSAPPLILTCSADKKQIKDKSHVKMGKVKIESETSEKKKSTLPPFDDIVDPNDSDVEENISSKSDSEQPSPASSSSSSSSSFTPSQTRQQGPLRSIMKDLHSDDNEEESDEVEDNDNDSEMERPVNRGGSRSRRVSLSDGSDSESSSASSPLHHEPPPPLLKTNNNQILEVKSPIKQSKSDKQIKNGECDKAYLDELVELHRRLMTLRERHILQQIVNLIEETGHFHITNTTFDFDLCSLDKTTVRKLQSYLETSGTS
RAD54 branch: inhibitors of human RAD54 branch migration, primary screen, biochemical, fluorescence, single point; DNA repair and recombination protein RAD54-like (Homo sapiens), Q92698; 360,000 tested, 0.14% active; RAD54 Holliday junction branch migration, FAM/BHQ fluorescence; inhibition, % at 10.4 µM; AID 602329, 2012;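 active means mean normalized replicate activity at least 40 and at least half of replicates scoring 40 or more; inconclusive means only one of the two criteria met; inactive means mean below 40 and under half of replicates reaching 40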;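 further: 0% = median of neutral control wells and 100% = median of positive control wells; inhibitors cause a drop in the FAM fluorescence signal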
RAD52 anneal inh: RAD52 DNA annealing inhibitors, primary screen, biochemical, FRET, single point, set 2; DNA repair protein RAD52 homolog (Homo sapiens), P43351; inhibition, % at 18.7 µM; recombinant RAD52 DNA annealing, FRET fluorescence; 360,000 tested, 0.46% active; AID 651710, 2012;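 active means every replicate showing at least 50% inhibition; inconclusive means mean inhibition at least 50% but not in every replicate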
GSIS activator: GLuc luminescence reporter in INS-1E cells, primary screen for activators of glucose-dependent secretion of insulin; 370,000 tested, 0.61% active; activation, % at 16.6 µM; INS-1E GLuc reporter insulin secretion, 2-3 h;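 active means lowest replicate activation of at least 40%, so every replicate reaches that level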;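 further: 0% = median of neutral control wells and 100% = median of IBMX positive control wells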
DENV2 CPE rescue: inhibitors of DENV2 cytopathic effect, primary screen, cell-based, plate reader, single concentration. DENV2-infected cells, cytopathic effect rescue. CPE inhibition, % at 9.99 µM. 350,000 tested, 1.7% active. AID 651640, 2012; in the data active means CPE inhibition above about 20%, passing the limit was not always enough; inconclusive means no clear call, values can overlap the other calls; tested in BHK-21 cells;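 further: 0% = median of neutral control wells and 100% = median of positive control wells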
* marks the source's active call; other numbers are inactive results; ? = inconclusive; / = no result shown.

SMILES	MLL AF4-AF9 inh	RAD54 branch	RAD52 anneal inh	GSIS activator	DENV2 CPE rescue
C[C@@H]1CN([C@@H](C)CO)C(=O)Cc2cc(NS(=O)(=O)c3ccc(F)cc3)ccc2O[C@@H]1CN(C)Cc1ccc(C(=O)O)cc1	-4	2	-6	13	30*
CN1[C@@H]2c3ccc(-c4ccc(F)cc4)c(=O)n3C[C@@H]2[C@@H](CO)[C@@H]1C(=O)NCCN1CCCCC1	2	8	-4	8	13
C[C@H](CO)N1C[C@H](C)[C@@H](CN(C)C(=O)c2ccc3c(c2)OCO3)Oc2ncc(C#CCN(C)C)cc2C1=O	-1	-2	-5	15	6
C[C@H]1CN([C@@H](C)CO)C(=O)Cc2cc(NS(=O)(=O)c3ccccc3)ccc2O[C@@H]1CN(C)Cc1ccccc1	4	-16	1	-6	-14
CC(C)C#Cc1ccc([C@H]2[C@@H](C#N)N(C(=O)c3cccc(F)c3)[C@@H]2CO)cc1	1	-15	5	-20	6
CC(=O)NC[C@H]1[C@@H](c2ccc(-c3cccnc3)cc2)[C@H](CO)N1C(=O)C1CC1	0	3	-23	-9	28*
CNC[C@@H]1Oc2ccc(NS(=O)(=O)c3ccc(C)cc3)cc2CC(=O)N([C@@H](C)CO)C[C@H]1C	-3	7	-5	10	13
COc1ccc(NC(=O)N(C)C[C@@H]2Oc3ccc(NC(=O)C4CCCCC4)cc3CC(=O)N([C@@H](C)CO)C[C@H]2C)cc1	1	-5	-20	-9	-4
C/C=C/c1ccc([C@@H]2[C@H](CO)N(C(=O)Cc3ccncc3)[C@H]2CNC(C)=O)cc1	/	-5	/	11	31*
Cc1ccc(S(=O)(=O)Nc2ccc3c(c2)CC(=O)N([C@@H](C)CO)C[C@H](C)[C@H](CN(C)Cc2ccc(-c4ccccc4)cc2)O3)cc1	0	-4	19	7	?
CCNC(=O)C[C@@H]1CC[C@@H]2[C@H](COc3ccc(NC(=O)c4cscn4)cc3C(=O)N2C)O1	-2	-4	5	5	24*
Cc1ccc(S(=O)(=O)N(C)C[C@@H]2Oc3ccc(NC(=O)c4ccncc4)cc3CC(=O)N([C@@H](C)CO)C[C@@H]2C)cc1	0	-10	-4	-15	57*
C[C@@H]1CN([C@H](C)CO)C(=O)Cc2cc(NS(=O)(=O)c3ccccc3)ccc2O[C@H]1CN(C)Cc1ccc(Cl)c(Cl)c1	2	0	24	-11	33*
COc1ccc(S(=O)(=O)Nc2ccc3c(c2)C(=O)N([C@H](C)CO)C[C@@H](C)[C@H](CN(C)C(=O)C2CCCCC2)OCCCC[C@@H](C)O3)cc1	2	0	9	-21	13
CCNC(=O)C[C@@H]1CC[C@@H]2[C@H](COc3ccc(NC(=O)Cc4ccccc4)cc3C(=O)N2C)O1	-1	11	7	-10	27*
CC(=O)NC[C@@H]1[C@@H](c2ccc(-c3ccccc3)cc2)[C@@H](CO)N1C(=O)C1CC1	-10	1	-11	-7	-16
Cc1ccc(S(=O)(=O)N(C)C[C@H]2Oc3ccc(NC(=O)NC4CCCCC4)cc3C(=O)N([C@H](C)CO)C[C@H]2C)cc1	1	-5	21	-38	-9
COc1cccc(OC)c1OCCN1CCC(C(=O)NC(c2ccc3c(c2)OCO3)c2ccccn2)CC1 (stereo unspecified)	-1	1	-18	-17	-4
Cc1cccnc1C(NC(=O)C1CCN(Cc2ccc(Cl)cc2)CC1)c1ccccc1 (stereo unspecified)	5	4	-4	/	6
C[C@H](CO)N1C[C@H](C)[C@H](CN(C)Cc2ccccc2)Oc2ccc(NS(=O)(=O)c3ccccc3)cc2CC1=O	4	-9	-5	-1	55*
Cc1cccnc1C(NC(=O)C1CCN(CCCc2ccccc2)CC1)c1ccc(Cl)cc1 (stereo unspecified)	6	8	-17	-35	20*

Assay outcomes from PubChem BioAssay.
